D1 agonist = human D1 receptor agonism; HEK293 T-REx D1 cells, calcium flux, agonist mode; activation, % at 2 µM; AID 504660; 360,000 tested, 1% active; P21728; further: 0% is about no effect
Target sequence (P21728 whole entry, looked up): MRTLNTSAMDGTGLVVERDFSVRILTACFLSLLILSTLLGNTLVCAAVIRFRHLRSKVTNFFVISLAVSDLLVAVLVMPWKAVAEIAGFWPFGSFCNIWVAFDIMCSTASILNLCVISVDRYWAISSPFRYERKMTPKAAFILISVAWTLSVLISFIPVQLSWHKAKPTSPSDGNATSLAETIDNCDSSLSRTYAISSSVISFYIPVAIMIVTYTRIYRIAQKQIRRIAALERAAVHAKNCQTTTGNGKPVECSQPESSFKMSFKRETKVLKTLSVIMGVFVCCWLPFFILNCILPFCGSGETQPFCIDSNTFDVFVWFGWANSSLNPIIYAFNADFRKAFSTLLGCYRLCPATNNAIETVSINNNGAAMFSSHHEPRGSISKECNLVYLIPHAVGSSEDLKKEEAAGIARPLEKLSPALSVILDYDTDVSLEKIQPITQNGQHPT
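Inducible HEK293 T-REx D1 cells, force-coupled to calcium signalling, were plated at 4000 cells/well with tetracycline and held overnight at 30 C. After no-wash calcium dye loading, compound-evoked calcium rise over 180 s flagged agonists.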
TRHR enhancer = TRH receptor (human) allosteric enhancement; 360,000 tested, 0.66% active; TRHR cells, fluo-8 calcium fluorescence, EC20 TRH enhancement; AID 493056; P34981; enhancement, % at 2 µM; in the data active means enhancement above about 30%; further: 0% is about no effect
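TRHR-expressing cells loaded with fluo-8 calcium dye were read kinetically (ex 480/em 530) during compound addition, then stimulated with an EC20 of TRH (10 nM final). Enhancement of the Gq-mediated intracellular calcium response was scored.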
D1 antag = human D1 dopamine receptor antagonism; P21728; HEK293 TREx D1 cells, calcium flux, dopamine EC80; hits give low values; activity change, negative = inhibition, % at 10 µM; 360,000 tested, 3.2% active; in the data active means activity change below about -30%; further: on the % scale 0 is the no-effect control and ±100 the full control effect
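Calcium flux readout: force-coupled, inducible Hek293 Trex D1 line, cells induced overnight at 30 C with tetracycline, dye-loaded 30–90 min at RT. Antagonism scored against EC80 dopamine challenge given 180 s after compound.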
TRHR agonist = activates the human TRH receptor. P34981. TRHR cells, calcium flux fluo-8, FDSS agonist mode. activation, % at 2 µM. 360,000 tested, 0.18% active. AID 493084; further: 0% is about no effect
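In this calcium-flux screen, cells bearing human TRHR are dye-loaded with fluo-8, baselined for 10 cycles, then exposed to library compounds; positive kinetic calcium responses during the agonist phase mark hits, with TRH as control.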
D1 PAM = potentiators of human D1 dopamine receptor. P21728. HEK293 TREx D1 cells, calcium flux, dopamine EC20 potentiation. potentiation, % at 10 µM. 360,000 tested, 0.036% active. AID 504651; in the data active means potentiation above about 30%; further: 0% is about no effect
* = called active by the depositor; . = no result shown; ! = not active in a repeat. Rows were chosen to be rich in hits. Some 4.6% of all compounds tested hit in one or more screens of this group. Unless noted, no stated cut-off is given here; in the data, active means activation above about 30%; inactive means the rest.

SMILES | D1 agonist | TRHR enhancer | D1 antag | TRHR agonist | D1 PAM
O=C(Oc1ccc(Cl)cc1)c1cc(-c2ccc3c(c2)OCCO3)on1 | 17.1 | 5.6 | -2.6 | 0.1 | -1.6
CCOc1ccc(S(=O)(=O)N2CCC(N3CCN(Cc4ccc(C)cc4)C(=O)C3=O)CC2)cc1 | 3.0 | 11.3 | -12.6 | -0.9 | 3.5
Cc1cc(=O)oc2cc(OCC(=O)N3CCCc4ccccc43)ccc12 | 2.0 | -9.6 | -35.1* | -2.7 | -8.2
O=C(O)CCCn1cc(NC(=O)COc2ccccc2F)cn1 | 8.5 | 1.1 | -39.0*! | -1.5 | 1.1
CC(C)Oc1ccc(C(=O)Nc2ccc([N+](=O)[O-])cc2)cc1 | 36.3* | -2.9 | -15.3 | 0.5 | -8.9
CCc1ccc(C(=O)c2cn(CC(=O)Nc3cc(OC)ccc3OC)c3ccc(C)cc3c2=O)cc1 | 1.6 | 8.0 | 13.8 | 0.5 | 0.2
Cc1cc(C(F)(F)F)nn1Cc1n[nH]c(=S)n1-c1cccc(Cl)c1 | 2.6 | -2.8 | -32.0* | 0.0 | -3.8
O=C1NC(=O)C(CC(=O)N(Cc2ccco2)C2(C(=O)NC3CCCC3)CCCCC2)N1 (stereo unspecified) | 2.2 | 33.3* | -10.3 | -0.5 | -2.2
COc1cc(NC(=O)Cc2c(C(=O)O)n(C)c3ccccc23)cc(OC)c1OC | 0.9 | -4.9 | -105.6* | 0.2 | -9.7
COc1ccc(CCNCc2cc(C)n(-c3ccc(OC)cc3)c2C)cc1 | 55.5* | -13.9 | -6.5 | -0.3 | -8.3
COc1ccc(CC(=O)NCC(c2cccs2)S(=O)(=O)c2ccc(Cl)cc2)cc1 (stereo unspecified) | -4.3 | -1.0 | . | -0.6 | 5.3
CCN(CC)c1ccc(CN(C(=O)Cc2coc3ccc(C)cc23)C2CCS(=O)(=O)C2)cc1 (stereo unspecified) | 2.5 | -4.4 | 51.4 | -0.5 | 3.0
Cc1nnc(N2C(=O)C(O)=C(C(=O)c3ccco3)C2c2ccc(F)cc2)s1 (stereo unspecified) | 35.7* | 11.4 | 10.5 | 21.1 | -0.2
Cc1cc(NS(=O)(=O)c2ccc(NC(=O)/C=C/c3ccc(Br)cc3)cc2)no1 | 4.7 | 4.3 | -5.8 | 0.1 | 0.5
CC(C)COc1ccc(C(=O)Nc2onc3c2CCCC3)cc1 | 9.5 | -2.2 | -44.9* | -1.0 | -0.6
N=C1C(c2nc3ccccc3[nH]2)=C(O)CN1c1ccc(F)cc1 | 2.1 | 13.7 | -30.1* | -0.6 | -16.8
COc1cc(/C=C/C(=O)OCC(=O)NCCc2ccccc2)ccc1OC(F)F | 14.2 | 0.7 | -30.3* | -0.9 | -6.9
C=CCN(CC=C)C(=O)c1ccc(OC2CCN(C(C)=O)CC2)c(OC)c1 | 4.4 | 3.5 | -42.0* | 0.2 | 3.0
Cc1ccccc1CN1CCc2c(OCC(=O)N3CCCCC3)cccc2C1=O | 3.5 | -3.6 | -41.3* | 0.1 | -1.9
Cc1ccc(S(=O)(=O)NCc2csc(C)n2)cc1 | -0.1 | -6.1 | 1.4 | -0.5 | 3.0
CCN(CC)S(=O)(=O)c1ccc(C(=O)N2CCN(CCN3C(=O)c4cccc5cccc(c45)C3=O)CC2)cc1 | 1.9 | 19.1 | 4.6 | -0.5 | 3.0
O=c1/c(=C/c2ccc(O)c([N+](=O)[O-])c2)sc2nc3ccccc3n12 | 6.9 | -0.5 | -2.0 | 0.4 | -8.0
CCN(c1ncnc2c1cnn2-c1cc(Cl)ccc1C)C1CCCCC1 | -0.6 | -9.1 | 1.2 | -0.1 | 1.2
COc1ccc(CCNC(=O)C2=C(C)C(=O)OC23CCCCC3)c(OC)c1OC | -0.3 | 31.3* | -11.4 | 0.4 | -3.7
Cc1nc2ccc(NC(=O)COc3ccccc3)cc2s1 | 1.2 | 3.3 | -9.5 | -0.9 | 2.9
SMILES | D1 agonist | TRHR enhancer | D1 antag | TRHR agonist | D1 PAM
CNc1cnn(-c2ccccc2)c(=O)c1Cl | 1.6 | 1.0 | -70.6* | 0.0 | -1.5
Cc1nnc(SCc2nc(-c3ccc(Cl)cc3)no2)n1-c1ccc(F)cc1 | 22.7 | -2.4 | -33.2* | -1.4 | -2.8
COc1ccc(S(=O)(=O)N(C)CC(=O)NCCC2=CCCCC2)cc1OC | -0.4 | 0.5 | 7.8 | -0.8 | -6.5
N#C/C(=C/c1ccc(N2CCCCC2)o1)C(=O)Nc1ccc2ccccc2c1 | 312.9* | -13.8 | -37.6* | 106.4* | -7.6
CCc1nc(SCC(=O)N2CCCCCC2)c2c(=O)n(C)c(=O)n(C)c2n1 | 2.6 | 0.4 | -34.1* | 0.1 | 0.1
CN(C(=O)c1ccc(Oc2ccc([N+](=O)[O-])cc2)cc1)C1CCCCC1 | 11.2 | -13.9 | -34.5* | -0.3 | -3.1
COC(=O)c1ccc(-c2noc(CN(C)CCC3CCCCO3)n2)cc1 (stereo unspecified) | 4.1 | -8.0 | -60.6* | 0.8 | -6.6
CN(C)CCC(=O)NCC1OCCc2ccccc21 (stereo unspecified) | 0.6 | -7.8 | -33.7* | -0.6 | -4.7
CC(CC(=O)N1CCN(c2ccccc2)CC1)S(=O)(=O)c1ccc2c(c1)NC(=O)CO2 (stereo unspecified) | 7.4 | 1.1 | -48.1* | -0.1 | -2.4
CC(C)C[C@@H](CO)N1CCN(Cc2ccc([N+](=O)[O-])cc2)CCC1=O | 1.5 | 2.6 | 16.5 | 0.7 | 4.3
Cc1sc2ncnc(N3CCC(C(=O)NNC(=O)COc4ccccc4Cl)CC3)c2c1C | 12.0 | 11.9 | 4.9 | -0.1 | -14.2
COCCN1Cc2cccc(C(=O)Nc3ccc(C)c(F)c3)c2C1=O | 0.8 | -8.4 | -6.2 | 2.6 | -1.2
CC(C)CCNC(=O)C1CC(c2cccc(F)c2)=NO1 (stereo unspecified) | 4.9 | 1.0 | 14.9 | -0.7 | 3.7
Cc1ccc(C=Nc2cccnc2N)cc1 | 89.9* | -2.0 | 7.0 | 12.9 | 12.9
COc1ccc(CCNC(=O)c2ccc3c(c2)N(Cc2ccc(F)cc2)C(=O)c2ccccc2S3(=O)=O)cc1OC | 3.7 | -5.5 | 8.9 | 1.2 | -2.4
COC(=O)c1sccc1S(=O)(=O)N(CC(=O)NCc1ccccc1)c1ccc(C)c(C)c1 | 0.7 | -4.8 | -5.8 | -0.4 | -5.7
COc1ccccc1CNC(=O)COC(=O)c1c[nH]c2ccccc12 | 45.4* | 6.0 | -41.3* | 0.0 | -18.6
CC1CCN(S(=O)(=O)c2ccc(NC(=O)CN3CCCC3)cc2)CC1 | 36.2* | 0.0 | 25.8 | 0.7 | 3.0
COc1ccc(CCNC(=O)c2ccc(Cn3c(=O)c4cccn4c4cccnc43)cc2)cc1OC | -0.1 | -1.3 | 8.1 | 0.2 | -2.8
Cc1cccc(OCCCC(=O)Nc2ccc(N(C)C)cc2)c1 | 5.5 | 3.3 | -1.9 | -1.2 | -2.5
COc1ccc(S(=O)(=O)N2CCC(O)(c3ccc(Cl)cc3)CC2)cc1 | 10.8 | 0.0 | -35.8* | 0.6 | -7.0
CCN(CC)CCNc1ccnc2cc(Cl)ccc12 | 2.5 | -3.3 | 1.9 | 1.1 | -0.9
O=C(C1CCN(S(=O)(=O)Cc2ccccc2)CC1)N1CCN(c2ccccc2)CC1 | -1.9 | 1.4 | -60.7* | 0.0 | 1.1
